mcGAS inh: inhibitors of mouse cGAS; Q8C6L5; recombinant cGAS, Kinase-Glo ATP depletion luminescence; inhibition, % at 12.5 µM; hit rate 0.15% among 160,000
NPYLR7 agonist: activates Aedes aegypti NPYLR7 receptor. HEK293T NPYLR7/Galpha15, GCaMP6s calcium fluorescence. activation, % at 10 µM. hit rate 0.15% among 270,000; in the data active means activation above about 40%
hcGAS inh: inhibitors of human cGAS; Q8N884; recombinant h-cGAS, ATP depletion, Kinase-Glo luminescence; inhibition, % at 12.5 µM; hit rate 0.081% among 290,000; AID 1259398
Target sequence (Q8N884 whole entry, looked up): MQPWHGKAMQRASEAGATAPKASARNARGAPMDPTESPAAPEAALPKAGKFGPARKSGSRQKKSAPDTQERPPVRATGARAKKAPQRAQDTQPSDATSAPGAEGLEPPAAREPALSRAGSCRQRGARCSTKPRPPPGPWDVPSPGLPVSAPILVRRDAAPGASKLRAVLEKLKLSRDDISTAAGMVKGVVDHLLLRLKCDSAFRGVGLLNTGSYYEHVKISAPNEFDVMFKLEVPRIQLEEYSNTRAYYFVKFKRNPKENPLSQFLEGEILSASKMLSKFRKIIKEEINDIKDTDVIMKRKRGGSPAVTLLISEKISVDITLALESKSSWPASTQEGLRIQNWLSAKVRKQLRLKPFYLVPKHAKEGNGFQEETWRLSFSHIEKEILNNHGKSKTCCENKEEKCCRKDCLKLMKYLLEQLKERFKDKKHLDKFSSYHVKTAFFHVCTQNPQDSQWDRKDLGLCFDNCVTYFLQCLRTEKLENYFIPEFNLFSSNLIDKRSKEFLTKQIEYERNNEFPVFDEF
Numbers stand for hits; n = inactive; x = no result shown; + = active, no number; ! = not confirmed by another sample. This is a sample that favours compounds with a hit; in the whole collection about 0.24% have one here. Unless noted, no stated cut-off is given here; in the data, active means inhibition above about 40%; inactive means the rest.

SMILES	mcGAS inh	NPYLR7 agonist	hcGAS inh
Cc1cc(C)nc(SCc2cc(=O)c(OC(=O)Cc3cccs3)co2)n1	n	n	n
C[C@H]1O[C@H](O[C@@H]2[C@@H](O[C@H]3CC[C@@]4(C)C(CC[C@]5(C)C4CC=C4[C@@H]6CC(C)(C)CC[C@]6(C(=O)O)CC[C@]45C)[C@]3(C)CO)OC[C@@H](O)[C@H]2O)[C@@H](O)[C@H](O)[C@@H]1O (some centres undefined)	x	53	n
COc1cc(/C=C2/SC(=S)N(CC(=O)O)C2=O)cc(Br)c1O	n	n	n
N#CC(C#N)=Cc1cn[nH]c1-c1cc2ccccc2o1	46	n	n
COc1ccc(/C=C2\Oc3c4c(cc(C)c3C2=O)OCN(C2CC2)C4)cc1OC	n	n	n
CCN(CC(=O)Nc1c(-c2ccccc2)c(C)nn1-c1ccccc1C)C(=O)Nc1cc(C(F)(F)F)cc(C(F)(F)F)c1	n	x	n
CN1CCN(N=CC2C(=O)Nc3ccccc32)CC1 (centres undefined)	x	n	n
NC(=O)C1CCN(C(=O)CCc2ccsc2)CC1	x	n	n
Cc1ccccc1Cn1c(C)c(C(=O)NCc2ccc(C(C)C)cc2)sc1=O	x	n	n
CCC1=NN2C(=N)/C(=C\c3ccccc3Br)C(=O)N=C2S1	x	n	n
CS(=O)(=O)CC(=O)N(Cc1ccccc1)CC1CCC1	x	n	n
CN1C(=CC=C2C(=O)Oc3ccccc3C2=O)C(C)(C)c2ccccc21	x	49	n
CNc1cccc(-c2ccc(OC)c(OC)c2)n1	x	n	n
Cc1ccc2nc(Cn3cnc4c(Cl)cc(Cl)cc4c3=O)cc(=O)n2c1	x	61	n
COc1ccc(-c2nnc(C[C@@H]3C[C@@H](C(C)C)[C@H](CNc4ccccn4)C=C3C)o2)cc1	n	n	n
CCOCCOC1CCCN(C(=O)c2ccc(OC)cc2)C1 (centres undefined)	x	n	n
Cc1ccc(NC2(C(=O)NC3C=CS(=O)(=O)C3)CCCCC2)cc1 (centres undefined)	x	n	n
CN(CCN1CCCCC1=O)c1nc(-c2ccccc2)nc2c1CCNC2	x	n	n
CN(Cc1ccccc1)C1=CC2=CC(=C(C#N)C#N)CCC2CC1 (centres undefined)	x	118	n
Cc1nc(C)n(CC2CCCCN2CC(O)CN2CCOCC2)n1 (centres undefined)	x	n	n
CC(=O)N1CCc2c(sc(NC(=O)c3ccccc3)c2-c2nc3ccccc3s2)C1	x	n	n
COc1ccc(/C=C2\Oc3c(ccc4c3CN(CC3CCCO3)CO4)C2=O)cc1 (centres undefined)	n	64	n
COC(=O)c1c(C)c2c(c(C)c1O)OC(=O)c1c(C)c(Cl)c(O)c(Cl)c1O2	n	n	n
N#CC(C#N)=C1C=C2C=C(N3CCCCC3)CCC2CC1 (centres undefined)	n	116	n
O=S(=O)(c1ccc(F)cc1)N1CCCC(C(F)(F)F)C1 (centres undefined)	x	n	n
SMILES	mcGAS inh	NPYLR7 agonist	hcGAS inh
COc1ccccc1C(=O)Nc1ccc2oc(-c3ccc(N(C)C)cc3)nc2c1	n	n	n
CCC(C)C(NCC(O)COCc1ccco1)c1nc(-c2ccc3c(c2)OCO3)no1 (centres undefined)	n	n	n
CCOc1ccccc1N(CC(=O)NC(C)CC)S(=O)(=O)c1ccc(Cl)cc1 (centres undefined)	x	n	n
CNC(=O)c1ccc(CNC(=O)c2[nH]c3ccc(C)cc3c2C)o1	n	n	n
Nc1c(C=C2C=CC(=O)C=C2)c(=O)nc2sc(-c3ccccc3Cl)nn12	x	n	42
COc1ccc2c(c1)OC/C(=C\c1ccc(OC)c(O)c1)C2=O	46	x	n
c1ccc(CCc2n[nH]c(Cc3ccc(-n4cnnn4)cc3)n2)cc1	n	n	n
CCOc1ccc(OCC)c(S(=O)(=O)NCc2ccco2)c1	n	n	n
COc1ccc(C=CC(=O)c2cccs2)cc1O	55	n	n
COc1ccc(S(=O)(=O)N(C)C)cc1NC(=O)c1cc2c(c(OC)c1)OC(C)C2 (centres undefined)	x	n	n
COCc1cc(C)nc(NN=Cc2ccc(-c3ccc(Br)cc3)o2)c1C#N	n	n	n
COC(=O)C(C)Sc1nc2sc3c(c2c(=O)n1Cc1ccccc1)CCC3 (centres undefined)	x	n	n
Cc1cc(C)c2c(c1)OC/C(=C\c1csnn1)C2=O	45	n	n
CC(C)NC(=O)CCN(CC1CCCO1)C(=O)c1cc(-c2cccc(Cl)c2)on1 (centres undefined)	n	x	n
COc1ccccc1-c1cc(C(=O)NCC(C)C)n2nc(-c3ccc(Cl)cc3)cc2n1	n	n	n
CC(=O)Nc1ccc2c3c(cccc13)C(=O)N(c1ccccc1)C2=O	n	n	n
Cc1ccc(-n2c(-c3ccc(Br)cc3)c[n+]3c2CCCCC3)cc1	n	n	n
O=C1N=c2ccccc2=C1c1sc(=O)[nH]c1O	63	n	n
O=C(O)C1Nc2cc(Cl)cc(Cl)c2C2C=CCC12 (centres undefined)	62	n	n
O=C(OC[C@H]1O[C@H](OC(=O)c2cc(O)c(O)c(OC(=O)c3cc(O)c(O)c(O)c3)c2)[C@H](OC(=O)c2cc(O)c(O)c(OC(=O)c3cc(O)c(O)c(O)c3)c2)[C@@H](OC(=O)c2cc(O)c(O)c(OC(=O)c3cc(O)c(O)c(O)c3)c2)[C@@H]1OC(=O)c1cc(O)c(O)c(OC(=O)c2cc(O)c(O)c(O)c2)c1)c1cc(O)c(O)c(OC(=O)c2cc(O)c(O)c(O)c2)c1	x	n	51
CC(C)Cn1c(=O)c2c(nc3n2CCCN3c2ccccc2)n(C)c1=O	x	n	n
COC(=O)[C@@H]1C[C@@H](N(C)C)CN1S(=O)(=O)c1ccc(NC(C)=O)cc1	n	n	n
O=C1N=c2ccccc2=C1c1sc(=S)n(-c2ccccc2)c1O	n	n	n
COc1ccc(N2CCN(CCCSC)C(C)C2)cc1 (centres undefined)	n	n	n
O=C1NC(=S)SC1=Cc1ccc(F)c(F)c1	n	n	n
SMILES	mcGAS inh	NPYLR7 agonist	hcGAS inh
COc1ccc(-c2cc3ccc4c(c3oc2=O)CN(Cc2cccnc2)CO4)c(OC)c1	n	n	n
Fc1ccccc1C1NCCc2cc3c(cc21)OCCO3 (centres undefined)	x	n	n
O=C(Nc1ccnn1C1CCN(Cc2cc3ccccc3[nH]2)CC1)c1ccc2c(c1)OCO2	x	x	n
CN(Cc1cnc2ccccc2n1)C(=O)C1CC2(CCNCC2)CN1 (centres undefined)	n	58	n
CCN(CC)CCNc1ccc(CO)c2sc3ccccc3c(=O)c12	x	n	54!
COc1ccc(CN2C[C@H](Sc3ccccn3)C[C@H]2C(=O)Nc2ccc3sc(C)nc3c2)c(OC)c1	x	n	n
O=C(NCc1cc(-c2ccccc2)n[nH]1)C1CC(=O)N(Cc2ccccn2)C1 (centres undefined)	n	n	n
O=c1[nH]c(SCCO)nc2sc3c(c12)CCCC3	n	40	n
Nn1ccc2nc3ccn(C4CCCCCC4)c(=O)c3cc2c1=O	x	n	n
COc1cc(/C=C2\SC(=S)N(C(CC(=O)O)C(=O)O)C2=O)ccc1O (centres undefined)	n	68	n
O=C1NCCC12CCN(Cc1ccc(-c3csnn3)cc1)CC2	x	n	n
Nc1c2ccccc2nc2ccccc12	x	n	72
N=C1/C(=C/c2cccs2)C(=O)N=C2SC(Cc3ccccc3)=NN12	x	n	n
COc1ccc(/C=C2\Oc3c(ccc4c3CN(CC3CCCO3)CO4)C2=O)cc1OC (centres undefined)	n	88	n
CN(c1ccc2ccccc2c1)S(=O)(=O)c1cc(C(=O)O)cs1	x	n	n
Cc1cccc(-c2cc(N)n(-c3ccc(C(=O)NCCOc4ccccc4Cl)cc3)n2)c1	n	n	n
O=C1c2ccccc2C(=O)c2c1ccc(O)c2O	x	n	n
COc1ccc(C)cc1NC(=O)CCc1c(C)nn(-c2nc(C)cc(=O)[nH]2)c1C	x	n	n
Cc1ccccc1Cn1c(=O)c2c(nc3n(CC(C)C)c(C)c(C)n23)n(C)c1=O	n	n	n
CCOc1cccc(-c2cccc(-n3cnnc3)c2)c1	x	n	n
